Test results from the supplement of paper PMC7335073.
In all, about 4,100 sequences were measured (“relative CpG methylation activity (normalised to average over all NNNCGNNN flanks)”: median about 0.87, highest 2% from about 2.4 on). This excerpt belongs to a sample that is enriched for the highest values.

Each sequence was assayed against DNMT3A catalytic domain (mouse) (UniProt O88508) (assay: relative CpG methylation activity (normalised to average over all NNNCGNNN flanks) (relative (1 = mean)); higher = more methylation of the central CpG). Settings: system: in vitro, murine catalytic domain; CpG state: hemimethylated substrate pool; residues: 608-908.
Procedure: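 Deep enzymology: a pool of dsDNA substrates with a central CpG flanked by 10 random nucleotides on each side was methylated by the murine DNMT3A or DNMT3B catalytic domain (0.8 mM SAM, 37 °C, 60 min). Methylation was then read out by hairpin ligation, bisulfite conversion and NGS. Values are the average methylation of each NNNCGNNN context (±3 flanks; the outer flanks are random and averaged over), normalised to the overall mean, so 1 = average activity.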

Sequence | relative CpG methylation activity
CCTCGGAT | 0.744
TATCGCCT | 1.86
ATCCGCGT | 1.34
CTACGCCG | 2.5
GTGCGCCC | 2.22
CCTCGCCC | 2.6
GCACGGGC | 1.47
CCCCGCGC | 1.17
GCCCGTTT | 0.909
CTACGAGA | 1.72
AGACGTAT | 0.427
ATCCGCCC | 2.96
CCTCGGAG | 0.294
GCACGAGG | 0.755
GGACGGGC | 0.536
TAGCGCTG | 0.34
GTACGCCT | 2.41
GTCCGTCG | 2.53
CTACGAGC | 2.44
TGTCGGTC | 0.542
ACTCGGAT | 0.799
TATCGATG | 0.224
GTACGCCA | 2.14
TTCCGTCG | 2.09
CGCCGAGT | 0.664
CTCCGCCC | 2.44

Sequence | relative CpG methylation activity
GTACGAGC | 2.12
GTCCGTCC | 2.02
TTACGCGC | 2.44
CAACGTCC | 1.67
ACACGCTC | 2.4
GGTCGAAA | 0.512
TCTCGACG | 0.648
GCGCGGGG | 0.217
CTACGCAT | 1.97
CTCCGCCG | 2.31
GTTCGCTG | 1.46
TGCCGCGA | 0.629
ATACGCTG | 2.12
GGTCGCTG | 0.804
GCCCGCCC | 2.25
GACCGGCA | 0.909
CCTCGCCA | 1.67
GTCCGAAC | 1.91
CTCCGATC | 2.41
CTACGCTA | 2.5
TCCCGAGA | 1.02
CGACGCCT | 1.29
CTACGTAA | 2.4
AGCCGATT | 0.672
ACCCGCCC | 2.24
GTCCGCCT | 2.6

Sequence | relative CpG methylation activity
CTACGTCT | 2.45
GCCCGAAA | 1.39
ACACGCTT | 2.37
TTCCGTCT | 2.58
CCACGTCT | 1.61
ACACGCCT | 2.44
CGCCGCCT | 1.48
TTCCGCAT | 1.78
TAACGCTT | 1.53
AGGCGCAG | 0.331
TTCCGCCT | 2.6
ACACGCCC | 2.4
TGCCGCGC | 0.766
GCACGCTC | 1.98
TTCCGATC | 2.29
AACCGAGG | 0.346
TTGCGTAT | 1.47
GGCCGAGG | 0.41
GTTCGCAT | 1.26
AACCGCCC | 1.78
CTCCGTCT | 1.84
TGTCGGAA | 0.614
CTCCGTCC | 2.65
CGGCGGAT | 0.495
GAGCGTAG | 0.34
GTACGCAA | 1.89

Sequence | relative CpG methylation activity
TTGCGACT | 1.31
GTACGCCG | 1.9
TTACGTAG | 1.34
CTACGCAG | 1.43
CGCCGGCC | 0.909
GCCCGGCG | 0.38
GGCCGTGC | 0.353
GGACGGGT | 0.4
ACACGCCG | 1.92
TTACGTCC | 2.56
TTACGTCA | 2.5
CGGCGTAA | 0.615
ATACGCGC | 1.93
TTACGCTT | 2.62
ATGCGCCC | 2.44
CGACGCTC | 1.38
GACCGCTT | 1.77
TCCCGAGT | 0.977
ATCCGTCT | 2.05
TCACGTCC | 1.98
ATACGCCC | 2.85
CCCCGATA | 1.02
GCACGGGA | 1.04
ATCCGGAA | 0.939
ATGCGCCG | 2.39
TTGCGTCT | 1.67

Sequence | relative CpG methylation activity
TGTCGAAC | 0.773
TTCCGCTC | 2.73
GAACGTCC | 1.06
TCACGCTA | 1.56
GCACGACG | 0.957
CTACGTGT | 1.07
ATCCGTCG | 2.08
TTCCGCCC | 2.77
GTCCGCGG | 0.584
GCACGTCA | 1.86
TTGCGCCA | 1.75
TTACGCTG | 1.74
GGACGTTG | 0.114
ATTCGCAA | 1.09
ACACGAGC | 1.54
GTGCGCCG | 1.79
GATCGTTT | 0.404
CATCGGAG | 0.238
ATACGTCA | 2.47
GTGCGCCA | 2.05
AGCCGCCA | 1.02
TTCCGTCC | 2.26
CCCCGCCT | 2.14
ACCCGACG | 1.17
TTCCGCCG | 2.55
GTGCGACC | 1.61

Sequence | relative CpG methylation activity
CTACGCTG | 1.75
ATTCGCTC | 1.94
GTCCGATC | 2.18
GTCCGTCT | 2.14
GGACGGAC | 0.861
ATACGTCG | 2.26
GAGCGCCT | 1.95
TCACGCTC | 2.5
GCACGCCT | 2.25
GGGCGCCA | 1.15
TTACGCCG | 2.29
ATACGCGT | 1.9
GTGCGCCT | 2.43
TTACGTTT | 1.72
CTGCGCAG | 0.583
ACTCGATG | 0.513
TTGCGCCT | 2.1
CGCCGATA | 0.761
CAACGCTC | 1.36
TCTCGCTG | 1.57
CACCGCCA | 1.32
TTACGCAC | 2.32
ATACGTCC | 2.56
CAACGCCC | 1.52
CTCCGTCA | 1.79
TGACGTCC | 1.32

Sequence | relative CpG methylation activity
TTCCGACG | 1.77
GTACGTCC | 2.41
TTACGCTA | 1.94
CACCGGAA | 0.755
TCTCGGTG | 0.645
CCACGCTG | 1.58
GCACGCCC | 2.31
TTACGCAT | 2.29
TCCCGCCC | 1.99
CTCCGCTT | 2.3
CTTCGCTT | 1.78
GATCGAGC | 0.679
TTCCGCTT | 2.48
GGACGAGA | 0.605
CTTCGCAA | 1.52
TGCCGCCG | 1.03
CCACGCTA | 1.53
CGCCGCCA | 1.25
CTACGCAC | 2.15
ATACGACG | 1.73
CCACGACG | 1.18
CCTCGCCT | 2.37
ATACGCCA | 2.6
TGCCGTCT | 1.28
ATACGCTA | 2.15
ACGCGCGG | 0.42

Sequence | relative CpG methylation activity
TTTCGCCG | 1.83
ATACGAGC | 2.39
GACCGCTC | 1.78
CTCCGCGT | 1.98
CGACGTTG | 0.323
TGCCGAGC | 1.38
GTACGTCT | 2.06
CTACGAGT | 1.7
TCCCGCAT | 0.92
AGACGAGA | 0.731
TAGCGGGT | 0.231
ACGCGAGT | 0.94
ACTCGTAG | 0.496
AAACGTCA | 1.14
TACCGACC | 0.79
ACACGCTA | 1.76
GTGCGCTA | 1.91
CAACGCTA | 0.826
ATACGCTT | 2.67
TCCCGTAT | 0.643
AACCGTCG | 1.34
ATACGGTC | 2.39
TTACGCGT | 1.81
CTACGCTC | 2.66
TACCGGGC | 0.455
TTGCGCCC | 2.61

Sequence | relative CpG methylation activity
CGTCGAGC | 1.06
AGACGGTC | 1.15
CGGCGTAC | 0.625
TTACGCCC | 2.64
GCCCGGAT | 0.551
CTACGCCA | 2.74
ATGCGGTG | 0.407
TTACGCAA | 2.55
GTACGTAC | 1.62
GCCCGGGT | 0.974
GTACGTCG | 1.85
ACCCGGTC | 1.19
CCGCGGAA | 0.965
CTACGTCG | 2.46
GTACGCTA | 1.98
CTACGTCA | 2.51
TTACGTTA | 2.55
GAACGAGC | 1.12
CTACGTGG | 0.594
GGCCGCCG | 1.34
ATCCGGAT | 1.34
ATACGTCT | 2.22
CGCCGACA | 0.962
GAGCGCTT | 2.07
AACCGACT | 0.927
GTGCGTGC | 1.11

Sequence | relative CpG methylation activity
CTACGTGA | 1.2
AAACGTAA | 0.891
GTACGCCC | 2.39
TTACGCTC | 2.74
CTACGATT | 1.89
ACCCGCCG | 1.76
GCGCGAGA | 0.455
GTCCGCTC | 2.37
CGCCGCCC | 1.77
CCTCGCAA | 1.31
GGTCGTCT | 0.726
CTCCGTCG | 1.92
ATACGCCT | 2.76
GTACGCTC | 2.72
GGCCGCTT | 1.75
GGCCGCCC | 1.79
TGACGACG | 0.449
GCACGATT | 1.02
TTACGTCT | 2.14
ATGCGGCC | 1.64
GGCCGGGC | 0.75
TTCCGCCA | 2.2
CTTCGGGC | 1.16
CTTCGCTC | 2.46
CTGCGTCC | 2.14
ATCCGCTG | 1.62

Sequence | relative CpG methylation activity
TCTCGTGT | 0.225
GGCCGCAA | 0.657
GTCCGTTG | 1.25
AGGCGTTA | 0.256
CTGCGCCG | 1.93
TTACGGCC | 2.24
CCACGCTC | 2.5
GCTCGCCT | 2.09
AGCCGGGA | 0.357
CCACGTCC | 1.94
TATCGTTG | 0.26
GTACGTCA | 2.5
ATCCGCTC | 2.37
TGGCGGCC | 1
TGCCGCTT | 1.45
ACACGCCA | 2.02
ATACGAGT | 1.56
GTTCGGTT | 0.726
TTCCGCGT | 1.64
TATCGAGC | 0.705
GACCGTCG | 1.29
GAACGTCG | 1.25
ATACGTAA | 2.01
CCGCGGGT | 1.11
ATACGTGA | 1.2
CCACGTCA | 1.71

Sequence | relative CpG methylation activity
CTGCGCCT | 1.81
ATACGCGA | 1.33
CCTCGCCG | 1.68
TGACGTCA | 0.989
TCACGACA | 1.52
TAACGGCG | 0.782
GTCCGCTA | 1.9
ATCCGCCA | 2.4
TATCGACT | 0.753
GTGCGCTT | 2.47
ATCCGCGA | 1.03
CTACGCTT | 2.38
ATACGCAT | 1.79
ACACGTCA | 2.19
CTCCGCTC | 2.19
AAACGCTC | 1.44
TGACGTCG | 1.02
TGACGCTT | 1.05
TTACGCGG | 0.654
GCTCGACA | 1.04
CTCCGCCA | 2.37
ATCCGCTT | 2.13
CGCCGGTA | 0.746
TCACGCTG | 1.32
CCACGCCT | 2.24
GGACGATA | 0.784

Sequence | relative CpG methylation activity
CTACGCCT | 2.79
ACACGTCC | 2.46
AGACGCCC | 1.43
AGACGATG | 0.457
ATACGGTG | 0.775
ATACGCTC | 2.73
GTACGCTT | 2.66
GTACGACC | 2.03
CATCGGGG | 0.133
GGTCGTAT | 0.455
GTCCGTCA | 2.41
ACACGCAC | 1.72
ACCCGCCT | 2.44
TTACGCGA | 1.73
TTACGAGC | 2.12
CATCGACC | 0.793
CTGCGCCC | 2.19
ATCCGCCG | 2.1
CGACGTCG | 1.28
TTGCGGTC | 1.43
CGACGCCA | 1.29
CCGCGTGG | 0.205
CTACGTCC | 2.8
TTCCGCTA | 2.3
AAGCGCAT | 0.582
CTCCGCCT | 2.45

Sequence | relative CpG methylation activity
TTCCGTGG | 0.603
ATACGACC | 2.41
GTACGCAC | 1.87
CGACGCGT | 0.316
TTACGTAA | 2.54
CTACGTAC | 1.9
AGACGTCA | 1.03
TCTCGAGG | 0.357
GCTCGGAA | 0.694
GTCCGCTG | 1.42
CTCCGAAG | 1.01
TGCCGCTC | 1.84
TAACGCCC | 1.61
CCACGCAC | 1.81
